Measurements from PubChem BioAssay (NCI).
Compounds without any hit were thinned out: in the full panel of roughly 79,000, 15% have a hit. Activity calls are given as the source filed them. No stated cut-off is given here; in the data, active means growth inhibition above about 70%; inactive means the rest.

Assays:
[1] = NCI Yeast Anticancer Drug Screen. Data for the wt1 strain (AID 149);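 further: 0% = growth of vehicle-treated wt1 cultures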; conditions: S. cerevisiae wt1 strain (SPY 50644) growth inhibition, stronger effect = higher value
Method in brief: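 wt1 yeast, compound-treated; % growth inhibition vs vehicle control.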

[2] = NCI Yeast Anticancer Drug Screen. Data for the rad50EPP+ strain (AID 151);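 further: 0% = growth of vehicle-treated control cultures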; conditions: S. cerevisiae rad50 mutant strain, stronger effect = higher value
Method in brief: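 Compounds were applied to the rad50EPP+ yeast strain, which bears a defined DNA repair alteration, and growth inhibition was determined relative to vehicle-treated cultures.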

[3] = NCI Yeast Anticancer Drug Screen. Data for the mgt1 strain (AID 153); conditions: S. cerevisiae mgt1 mutant growth inhibition, stronger effect = higher value
Method in brief: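 Strain: mgt1 yeast, one of a set carrying defined DNA damage repair or cell cycle control alterations. Compound-treated growth compared with vehicle.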

[4] = NCI Yeast Anticancer Drug Screen. Data for the rad50 strain (AID 155);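 further: 0% = growth of vehicle-only cultures of the same strain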; conditions: S. cerevisiae rad50 strain growth inhibition, stronger effect = higher value
Method in brief: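 Genetically altered yeast (DNA repair pathway); compound treatment; growth inhibition vs vehicle ctrl.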

[5] = NCI Yeast Anticancer Drug Screen. Data for the mec2-1 strain (AID 157); conditions: S. cerevisiae mec2-1 strain, stronger effect = higher value
Method in brief: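 Strain: mec2-1 (DNA repair/cell cycle alteration). Compound exposure, then growth measured; inhibition expressed relative to vehicle.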

[6] = NCI Yeast Anticancer Drug Screen. Data for the rad14 strain (AID 159);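 further: 0% = growth of vehicle-treated control cultures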; conditions: S. cerevisiae rad14 strain growth inhibition, stronger effect = higher value
Method in brief: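 Test compounds were applied to a repair-deficient yeast strain. Its growth was then compared with that of cultures given vehicle alone, and inhibition was expressed relative to those controls.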

[7] = NCI Yeast Anticancer Drug Screen. Data for the sgs1 mgt1 strain (AID 161);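 further: 0% = growth of cultures given vehicle only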; conditions: S. cerevisiae sgs1 mgt1 strain, stronger effect = higher value
Method in brief: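 Genetically altered yeast, compound exposure, growth inhibition relative to vehicle.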

[8] = NCI Yeast Anticancer Drug Screen. Data for the CLN2oe strain (AID 163);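 further: 0% = growth of vehicle-only control cultures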; conditions: S. cerevisiae CLN2oe strain, stronger effect = higher value
Method in brief: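 Growth of a genetically modified yeast strain is measured after compound exposure and compared with cultures given vehicle alone.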

[9] = NCI Yeast Anticancer Drug Screen. Data for the cln2 rad14 strain (AID 165);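 further: 0% = growth equal to vehicle treated cultures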; conditions: S. cerevisiae cln2 rad14 strain, stronger effect = higher value
Method in brief: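 Compounds are applied to the cln2 rad14 yeast strain, and growth is then compared with that of vehicle-treated cultures to give inhibition.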

[10] = NCI Yeast Anticancer Drug Screen. Data for the bub3 strain (AID 167); conditions: S. cerevisiae bub3 mutant strain, stronger effect = higher value
Method in brief: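 Yeast carrying a defined mutation is treated with each compound, and growth is compared with that of vehicle-exposed cells to give inhibition.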

[11] = NCI Yeast Anticancer Drug Screen. Data for the wt2 strain (AID 169);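 further: 0% = growth of vehicle-treated yeast cultures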; conditions: S. cerevisiae wt2 strain growth inhibition, stronger effect = higher value
Method in brief: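 This strain belongs to a panel of yeast strains with defined genetic alterations in DNA damage repair or cell cycle control. Compounds are applied, and growth inhibition is measured against vehicle-treated cultures.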

[12] = NCI Yeast Anticancer Drug Screen. Data for the mlh1 strain (AID 171);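 further: 0% = growth of vehicle-treated control cultures of the same strain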; conditions: S. cerevisiae mlh1 strain growth inhibition, stronger effect = higher value
Method in brief: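 Growth of the mutant yeast strain after compound exposure, expressed as inhibition relative to vehicle-only controls.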

[13] = NCI Yeast Anticancer Drug Screen. Data for the mlh1 rad18 strain (AID 175); conditions: S. cerevisiae mlh1 rad18 strain growth inhibition, stronger effect = higher value
Method in brief: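 Read-out is yeast growth inhibition, calculated against vehicle-only controls. The compound was applied to a strain engineered with DNA damage repair alterations.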

[14] = NCI Yeast Anticancer Drug Screen. Data for the rad18 strain (AID 177); conditions: S. cerevisiae rad18 mutant growth inhibition, stronger effect = higher value
Method in brief: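 Growth of the mutant yeast strain after compound exposure, normalised to vehicle-only cultures.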

[15] = NCI Yeast Anticancer Drug Screen. Data for the sgs1 strain (AID 173);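 further: 0% = growth of vehicle-only control cultures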; conditions: S. cerevisiae sgs1 mutant, stronger effect = higher value
Method in brief: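 Growth of a yeast strain bearing a defined genetic alteration is measured after compound treatment. Inhibition is expressed relative to vehicle-only controls.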

[16] = at 5.0 µM (retest, dose inferred, filed as 0.5)
[17] = at 50.0 µM (retest, dose inferred, filed as 5.0)

Measured: growth inhibition

O=C(Nn1c(-c2ccccc2)nc2ccccc2c1=O)c1ccc(Cl)cc1
inactive: [1]; at 1.2 µM 23% | [1]; at 3.7 µM 15% | [1]; at 11.0 µM 17% | [1]; at 33.0 µM 54% | [2]; at 1.2 µM -1% | [2]; at 3.7 µM -11% | [2]; at 11.0 µM -2% | [2]; at 33.0 µM 16% | [2]; at 100.0 µM 27% | [3]; at 1.2 µM -4% | [3]; at 3.7 µM -19% | [3]; at 11.0 µM -17% | [3]; at 33.0 µM 50% | [4]; at 1.2 µM 26% | [4]; at 3.7 µM 9% | [4]; [16] -24% | [4]; at 11.0 µM 31% | [4]; [17] 68% | [4]; at 50.0 µM 66.5% | [5]; at 1.2 µM -15% | [5]; at 3.7 µM -24% | [5]; [16] -3% | [5]; at 11.0 µM -1% | [5]; at 33.0 µM 28% | [5]; [17] 9% | [5]; at 50.0 µM 36.4% | [6]; at 1.2 µM -11% | [6]; at 3.7 µM -5% | [6]; at 11.0 µM -15% | [7]; [16] 0% | [7]; [17] 24% | [7]; at 50.0 µM 56.5% | [8]; at 1.2 µM 12% | [8]; at 3.7 µM -8% | [8]; at 11.0 µM -23% | [8]; at 33.0 µM 12% | [9]; [16] -20% | [9]; [17] 16% | [9]; at 50.0 µM 49.5% | [10]; at 1.2 µM 43% | [10]; at 3.7 µM 52% | [10]; [16] -19% | [10]; [17] 68% | [10]; at 50.0 µM 68.7% | [11]; at 1.2 µM 5% | [11]; at 3.7 µM 6% | [11]; at 11.0 µM 5% | [11]; at 33.0 µM 51% | [12]; at 1.2 µM 5% | [12]; at 3.7 µM 1% | [12]; at 11.0 µM 26% | [12]; at 33.0 µM 69% | [13]; [16] -46% | [13]; [17] 68% | [14]; at 1.2 µM -2% | [14]; at 3.7 µM -2% | [14]; at 11.0 µM 13%
active: [1]; at 100.0 µM 96% | [3]; at 100.0 µM 94% | [4]; at 33.0 µM 70% | [4]; at 100.0 µM 95% | [5]; at 100.0 µM 93% | [6]; at 33.0 µM 76% | [6]; at 100.0 µM 91% | [8]; at 100.0 µM 94% | [10]; at 11.0 µM 72% | [10]; at 33.0 µM 93% | [10]; at 100.0 µM 95% | [11]; at 100.0 µM 95% | [12]; at 100.0 µM 95% | [13]; at 50.0 µM 71.9% | [14]; at 33.0 µM 70% | [14]; at 100.0 µM 95%

CCCCCC/C(C)=N/Nc1ccc([N+](=O)[O-])cc1[N+](=O)[O-]
active: [10]; [17] 91%
inactive: [1]; at 1.2 µM 8% | [1]; at 3.7 µM 1% | [1]; at 11.0 µM 4% | [1]; at 33.0 µM -7% | [1]; at 100.0 µM -13% | [2]; at 1.2 µM -7% | [2]; at 3.7 µM -21% | [2]; at 11.0 µM 14% | [2]; at 33.0 µM 22% | [2]; at 100.0 µM 23% | [3]; at 1.2 µM -3% | [3]; at 3.7 µM -9% | [3]; at 11.0 µM -5% | [3]; at 33.0 µM -11% | [3]; at 100.0 µM -12% | [4]; at 1.2 µM -18% | [4]; at 3.7 µM -18% | [4]; [16] -3% | [4]; at 11.0 µM -18% | [4]; at 33.0 µM -32% | [4]; [17] 21% | [4]; at 50.0 µM -0.35% | [4]; at 100.0 µM 14% | [5]; at 1.2 µM -3% | [5]; at 3.7 µM -4% | [5]; [16] 1% | [5]; at 11.0 µM -3% | [5]; at 33.0 µM -9% | [5]; [17] 43% | [5]; at 50.0 µM -9.7% | [5]; at 100.0 µM -8% | [6]; at 1.2 µM -1% | [6]; at 3.7 µM -2% | [6]; at 11.0 µM 17% | [6]; at 33.0 µM 23% | [6]; at 100.0 µM 2% | [7]; [16] 3% | [7]; [17] 15% | [7]; at 50.0 µM -5.7% | [8]; at 1.2 µM -11% | [8]; at 3.7 µM -10% | [8]; at 11.0 µM -14% | [8]; at 33.0 µM -18% | [8]; at 100.0 µM -19% | [10]; at 1.2 µM -8% | [10]; at 3.7 µM -4% | [10]; [16] 7% | [10]; at 11.0 µM -8% | [10]; at 33.0 µM -13% | [10]; at 50.0 µM 20.1% | [10]; at 100.0 µM -12% | [11]; at 1.2 µM -13% | [11]; at 3.7 µM -4% | [11]; at 11.0 µM 5% | [11]; at 33.0 µM 8% | [11]; at 100.0 µM 29% | [12]; at 1.2 µM -13% | [12]; at 3.7 µM -8% | [12]; at 11.0 µM -8% | [12]; at 33.0 µM -11% | [12]; at 100.0 µM -18% | [15]; at 1.2 µM -14% | [15]; at 3.7 µM -8% | [15]; at 11.0 µM 8% | [15]; at 33.0 µM 3% | [15]; at 100.0 µM 29% | [13]; [16] -6% | [13]; [17] 58% | [13]; at 50.0 µM -0.8% | [14]; at 1.2 µM -8% | [14]; at 3.7 µM -9% | [14]; at 11.0 µM -8% | [14]; at 33.0 µM -1% | [14]; at 100.0 µM -36%

Cc1c2ccncc2c(C)c2c1oc1ccccc12
inactive: [1]; at 1.2 µM 1% | [1]; at 3.7 µM 2% | [1]; at 11.0 µM 10% | [2]; at 1.2 µM 52% | [3]; at 1.2 µM -1% | [3]; at 3.7 µM 6% | [3]; at 11.0 µM 10% | [3]; at 33.0 µM 61% | [4]; at 1.2 µM 53% | [4]; at 50.0 µM 39.2% | [5]; at 1.2 µM 5% | [5]; at 3.7 µM 13% | [5]; [16] 29% | [5]; at 11.0 µM 17% | [5]; at 50.0 µM 51% | [6]; at 1.2 µM 5% | [6]; at 3.7 µM 29% | [6]; at 11.0 µM 48% | [7]; [16] 4% | [7]; at 50.0 µM 44.8% | [8]; at 1.2 µM 12% | [8]; at 3.7 µM 30% | [8]; at 11.0 µM 53% | [9]; [16] 31% | [10]; at 1.2 µM 19% | [10]; at 3.7 µM 24% | [10]; [16] 27% | [10]; at 11.0 µM 40% | [12]; at 1.2 µM 1% | [12]; at 3.7 µM 16% | [12]; at 11.0 µM 8% | [15]; at 1.2 µM -5% | [15]; at 3.7 µM -6% | [15]; at 11.0 µM 16% | [13]; [16] 64% | [13]; at 50.0 µM 50.1% | [14]; at 1.2 µM -2% | [14]; at 3.7 µM 32% | [14]; at 11.0 µM 56%
active: [1]; at 33.0 µM 89% | [1]; at 100.0 µM 97% | [2]; at 3.7 µM 82% | [2]; at 11.0 µM 84% | [2]; at 33.0 µM 98% | [2]; at 100.0 µM 97% | [3]; at 100.0 µM 98% | [4]; at 3.7 µM 87% | [4]; [16] 92% | [4]; at 11.0 µM 94% | [4]; at 33.0 µM 97% | [4]; [17] 88% | [4]; at 100.0 µM 95% | [5]; at 33.0 µM 80% | [5]; [17] 93% | [5]; at 100.0 µM 98% | [6]; at 33.0 µM 93% | [6]; at 100.0 µM 98% | [7]; [17] 93% | [8]; at 33.0 µM 89% | [8]; at 100.0 µM 97% | [9]; [17] 93% | [9]; at 50.0 µM 94.2% | [10]; at 33.0 µM 88% | [10]; [17] 94% | [10]; at 50.0 µM 96.4% | [10]; at 100.0 µM 98% | [12]; at 33.0 µM 87% | [12]; at 100.0 µM 98% | [15]; at 33.0 µM 93% | [15]; at 100.0 µM 95% | [13]; [17] 90% | [14]; at 33.0 µM 95% | [14]; at 100.0 µM 98%
